Test [1] can be described thus: NCI Yeast Anticancer Drug Screen. Data for the rad50 strain (AID 155).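 Further: 0% = growth of vehicle-only cultures of the same strain.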 As to conditions: S. cerevisiae rad50 strain growth inhibition, hits give high values. The method in brief: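 Cells are treated with compound, grown, and their growth is then scored against vehicle-only cultures of the same repair-deficient yeast strain.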
The nature of test [2]: NCI Yeast Anticancer Drug Screen. Data for the mec2-1 strain (AID 157). As to conditions: S. cerevisiae mec2-1 strain, hits give high values. The method in brief:
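Vehicle-treated cultures served as reference for growth inhibition of compound-exposed mec2-1 yeast.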

Test [3] in a line: NCI Yeast Anticancer Drug Screen. Data for the sgs1 mgt1 strain (AID 161).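 Further: 0% = growth of cultures given vehicle only.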 The note with it: S. cerevisiae sgs1 mgt1 strain, hits give high values. The method in brief:
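Inhibition of yeast growth, normalised to vehicle-treated controls, is reported for a strain bearing genetic alterations in DNA damage repair.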

Test [4] can be described thus: NCI Yeast Anticancer Drug Screen. Data for the cln2 rad14 strain (AID 165).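 Further: 0% = growth equal to vehicle treated cultures.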 As to conditions: S. cerevisiae cln2 rad14 strain, hits give high values. The gist of the method:
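Each compound was tested on cln2 rad14 yeast. Inhibition of growth was calculated against vehicle-exposed controls.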

Test [5] in a line: NCI Yeast Anticancer Drug Screen. Data for the bub3 strain (AID 167). As to conditions: S. cerevisiae bub3 mutant strain, hits give high values. The gist of the method:
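Part of a panel of yeast mutants defective in DNA damage repair or cell cycle regulation. Each strain is grown with compound, and inhibition is calculated relative to solvent-treated cultures.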

Test [6] can be described thus: NCI Yeast Anticancer Drug Screen. Data for the mlh1 rad18 strain (AID 175). As to conditions: S. cerevisiae mlh1 rad18 strain growth inhibition, hits give high values. The method in brief:
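Vehicle-treated cultures served as the reference for growth inhibition in a yeast strain carrying DNA damage repair alterations exposed to each compound.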

The mark [7] stands for this setting: at 5.0 µM (retest, dose inferred, filed as 0.5).
Setting [8] is: at 50.0 µM (retest, dose inferred, filed as 5.0).

Compounds without any hit were thinned out: in the full panel of roughly 79,000, 15% have a hit. Values without a mark were called inactive. Activity calls are given as the source filed them. No stated cut-off is given here; in the data, active means growth inhibition above about 70%; inactive means the rest.

As for `CN(/N=C/C(O)C(O)C(O)CO)c1ccccc1` (configuration not stated), the growth inhibition in test [1] (setting [7]) is 20%; in test [1] (setting [8]) it was 97% (active); in test [1] (at 50.0 µM), 98% (active); in test [2] (setting [7]) it was 3%; in test [2] (setting [8]), 99% (active); in test [2] (at 50.0 µM), 98.5% (active). For the same molecule, the growth inhibition is 9% in test [3] (setting [7]); 99% (active) in test [3] (setting [8]); 98.5% (active) in test [3] (at 50.0 µM); 14% in test [4] (setting [7]); 98% (active) in test [4] (setting [8]); 98.5% (active) in test [4] (at 50.0 µM). Moreover, the growth inhibition in test [5] (setting [7]) was 36%; in test [5] (setting [8]), 99% (active); in test [5] (at 50.0 µM) it was 98.5% (active); in test [6] (setting [7]), 47%; in test [6] (setting [8]), 99% (active); in test [6] (at 50.0 µM), 98.8% (active).

For the molecule `COc1ccc(C=C(C(=O)c2ccccc2)C(=O)c2ccccc2)cc1`, the growth inhibition in test [1] (setting [7]) was 12%; in test [1] (setting [8]), 95% (active); in test [1] (at 50.0 µM), 91.3% (active); in test [2] (setting [7]) it was -7%; in test [2] (setting [8]) it was 96% (active); in test [2] (at 50.0 µM) it was 92.3% (active). Also, the growth inhibition in test [3] (setting [7]) was -6%; in test [3] (setting [8]), 94% (active); in test [3] (at 50.0 µM) it was 91.3% (active); in test [4] (setting [7]) it was 14%; in test [4] (setting [8]) it was 95% (active); in test [4] (at 50.0 µM), 88.5% (active). For the same molecule, the growth inhibition is 16% in test [5] (setting [7]); 98% (active) in test [5] (setting [8]); 92% (active) in test [5] (at 50.0 µM); -12% in test [6] (setting [7]); 98% (active) in test [6] (setting [8]); 90.8% (active) in test [6] (at 50.0 µM).

Take `Clc1ccc(/C=N/Nc2c3ccccc3nc3ccccc23)c(Cl)c1`: the growth inhibition in test [1] (setting [7]) was -6%; in test [1] (setting [8]), 84% (active); in test [1] (at 50.0 µM) it was 86.4% (active); in test [2] (setting [7]), -11%; in test [2] (setting [8]) it was 87% (active); in test [2] (at 50.0 µM), 46%. The growth inhibition in test [3] (setting [7]) is -5%; in test [3] (setting [8]), 83% (active); in test [3] (at 50.0 µM) it was 87.8% (active); in test [4] (setting [7]) it was -47%; in test [4] (setting [8]) it was 64%; in test [4] (at 50.0 µM), 28.5%. Besides, the growth inhibition was -12% in test [5] (setting [7]); 92% (active) in test [5] (setting [8]); 60.4% in test [5] (at 50.0 µM); 0% in test [6] (setting [7]); 87% (active) in test [6] (setting [8]); 85.4% (active) in test [6] (at 50.0 µM).

Take `COc1cccc2c1OC(c1ccc(C#N)cc1)C([N+](=O)[O-])=C2` (configuration not stated): the growth inhibition is 84% (active) in test [1] (setting [7]); 97% (active) in test [1] (setting [8]); 86.2% (active) in test [1] (at 50.0 µM); 84% (active) in test [2] (setting [7]); 98% (active) in test [2] (setting [8]); 90.8% (active) in test [2] (at 50.0 µM). For the same molecule, the growth inhibition was 87% (active) in test [3] (setting [7]); 98% (active) in test [3] (setting [8]); 87.2% (active) in test [3] (at 50.0 µM); 47% in test [4] (setting [7]); 97% (active) in test [4] (setting [8]); 89.8% (active) in test [4] (at 50.0 µM). For the same molecule, the growth inhibition was 74% (active) in test [5] (setting [7]); 98% (active) in test [5] (setting [8]); 89.8% (active) in test [5] (at 50.0 µM); 92% (active) in test [6] (setting [7]); 98% (active) in test [6] (setting [8]); 83.5% (active) in test [6] (at 50.0 µM).

Turning to `O=C(Oc1ccccc1)c1ccc2ccccc2c1O`, the growth inhibition is -4% in test [1] (setting [7]); -38% in test [1] (setting [8]); 15.8% in test [1] (at 50.0 µM); -5% in test [2] (setting [7]); -35% in test [2] (setting [8]); 6.05% in test [2] (at 50.0 µM). Also, the growth inhibition in test [3] (setting [7]) was -5%; in test [3] (setting [8]), -14%; in test [3] (at 50.0 µM), 2.7%; in test [4] (setting [7]), -2%; in test [4] (setting [8]), -59%; in test [4] (at 50.0 µM), -47.1%. Further, the growth inhibition in test [5] (setting [7]) is 36%; in test [5] (setting [8]), 52%; in test [5] (at 50.0 µM), 77.7% (active); in test [6] (setting [7]) it was -4%; in test [6] (setting [8]), -27%; in test [6] (at 50.0 µM), 4.1%.

Consider `CCOC(=O)c1ccc(N(CCC(O)CN=[N+]=[N-])S(=O)(=O)c2ccc(C)cc2)cc1` (configuration not stated), for which the growth inhibition is 9% in test [1] (setting [7]); 66% in test [1] (setting [8]); 57% in test [1] (at 50.0 µM); 11% in test [2] (setting [7]); 23% in test [2] (setting [8]); 19.4% in test [2] (at 50.0 µM). The growth inhibition was 18% in test [3] (setting [7]); 63% in test [3] (setting [8]); 53.4% in test [3] (at 50.0 µM); 0% in test [4] (setting [7]); 3% in test [4] (setting [8]); 40.6% in test [4] (at 50.0 µM). The growth inhibition was -4% in test [5] (setting [7]); 49% in test [5] (setting [8]); 5.9% in test [5] (at 50.0 µM); 29% in test [6] (setting [7]); 84% (active) in test [6] (setting [8]); 55.1% in test [6] (at 50.0 µM).

Take `CC(C)n1nnc2ccccc2c1=Nc1ccccc1`: the growth inhibition is 1% in test [1] (setting [7]); 85% (active) in test [1] (setting [8]); 96.1% (active) in test [1] (at 50.0 µM); -6% in test [2] (setting [7]); 95% (active) in test [2] (setting [8]); 97% (active) in test [2] (at 50.0 µM). Moreover, the growth inhibition was -2% in test [3] (setting [7]); 89% (active) in test [3] (setting [8]); 96.2% (active) in test [3] (at 50.0 µM); 6% in test [4] (setting [7]); 16% in test [4] (setting [8]); 91.3% (active) in test [4] (at 50.0 µM). In addition, the growth inhibition in test [5] (setting [7]) is 0%; in test [5] (setting [8]), 63%; in test [5] (at 50.0 µM) it was 95.5% (active); in test [6] (setting [7]), 16%; in test [6] (setting [8]) it was 90% (active); in test [6] (at 50.0 µM), 96.5% (active).

As to `N#CN=[N+]([O-])c1ccc(C(=O)O)cc1`, the growth inhibition was 80% (active) in test [1] (setting [7]); 89% (active) in test [1] (setting [8]); 91.5% (active) in test [1] (at 50.0 µM); 87% (active) in test [2] (setting [7]); 93% (active) in test [2] (setting [8]); 93.8% (active) in test [2] (at 50.0 µM). In addition, the growth inhibition in test [3] (setting [7]) was 96% (active); in test [3] (setting [8]), 91% (active); in test [3] (at 50.0 µM) it was 91.3% (active); in test [4] (setting [7]), 99% (active); in test [4] (setting [8]) it was 84% (active); in test [4] (at 50.0 µM), 91.6% (active). Further, the growth inhibition in test [5] (setting [7]) is 96% (active); in test [5] (setting [8]), 87% (active); in test [5] (at 50.0 µM) it was 91.5% (active); in test [6] (setting [7]) it was 96% (active); in test [6] (setting [8]), 89% (active); in test [6] (at 50.0 µM) it was 90.9% (active).

Consider `O=C(CSc1nnc(Cc2ccccc2)o1)Nc1ccc(Cl)cc1`, for which the growth inhibition was -20% in test [1] (setting [7]); 87% (active) in test [1] (setting [8]); 16.1% in test [1] (at 50.0 µM); -5% in test [2] (setting [7]); 54% in test [2] (setting [8]); 15.2% in test [2] (at 50.0 µM). The growth inhibition is -1% in test [3] (setting [7]); 80% (active) in test [3] (setting [8]); 48.6% in test [3] (at 50.0 µM); 18% in test [4] (setting [7]); 79% (active) in test [4] (setting [8]); 35% in test [4] (at 50.0 µM). The growth inhibition in test [5] (setting [7]) is 4%; in test [5] (setting [8]), 91% (active); in test [5] (at 50.0 µM) it was 26.2%; in test [6] (setting [7]), -5%; in test [6] (setting [8]) it was 91% (active); in test [6] (at 50.0 µM), 28.8%.
